Hits are enriched below; roughly 7.6% of the tested compounds scored in any of these assays.
CRE-bla Fsk: alters forskolin-stimulated CRE reporter signaling in CHO cells; CHO CRE-bla reporter (cAMP response element driving beta-lactamase), forskolin EC10, beta-lactamase ratio; actives 2.5% (n = 71,000); Potency, µM (top dose mostly 38.2 µM), for inactives: at the top dose activity change, negative = inhibition, actives largely listed as activators; active means well fitted activation curve with a large enough effect in the signal ratio, with a control signal flat, not every such curve was filed as active; inconclusive means small, poorly fitted or top-dose-only effect, or effect the other way, or a change in a side signal; the % refers to the signal ratio; further: % of control where 0% means no effect
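CRE-bla CHO cells stimulated with EC10 NKH 477 (water-soluble forskolin) and compound titrations, 3 h at 37C; beta-lactamase read with CCF4 after 2 h at room temperature. Activity from 460/530 nm emission ratio, AC50 values for positive or negative modulation.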
HEK293 cAMP ctrl: parental HEK293 cAMP activation (counter-screen). Potency, µM (titrated, usually from 57.1 µM), inactives show top-dose activation, hits mostly activators. AID 938. actives 2.5% (n = 73,000). parental HEK293 CNG cAMP sensor, membrane potential fluorescence; further: % of control where 0% means no effect; nearly all actives have a fitted effect of over 55% in size
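Parental HEK 293 cells stably expressing a cAMP-gated CNG channel were loaded with membrane potential dye containing 100 uM RO 20-1724 for 60 min. Compound added for 30 min; depolarization read as fluorescence intensity at 590 nm.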
TSHR agonist: TSH receptor (human) agonism; actives 0.48% (n = 73,000); AID 926; HEK293-CNG-TSHR cells (CNG channel as cAMP sensor), membrane potential dye, cAMP; P16473; Potency, µM (doses to about 57.1 µM), without a hit: top-dose activation, usual class: activators; active means well fitted activation curve with a large enough effect in the main read-out, with a control signal flat, not every such curve was filed as active; inconclusive means small, poorly fitted or top-dose-only effect, or a change in a side signal; inactive means no such curve, though single readings can be large or run the other way; % of control where 0% means no effect;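 further: the control signal comes from parental cells without the receptor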
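cAMP rise detected as CNG-channel membrane depolarization by fluorescent dye (emission 590 nm), 30 min after compound, following 60 min dye loading containing 100 uM RO 20-1724 at room temperature. Cells: TSHR/CNG HEK 293, with parental CNG HEK 293 as control.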
Tau fil binding: binds recombinant human tau filaments. P10636. recombinant tau filaments, thioflavin S fluorescence, 15 h; filaments grown with octadecylsulfate alongside compound. Potency, µM (doses to about 57.1 µM), without a hit: top-dose activity change, negative = inhibition. actives 2% (n = 71,000);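 further: on the % scale 0 is the no-effect control and ±100 the full control effect; actives lower thioflavin S fluorescence by blocking filaments or displacing dye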
Target sequence (P10636 whole entry, looked up): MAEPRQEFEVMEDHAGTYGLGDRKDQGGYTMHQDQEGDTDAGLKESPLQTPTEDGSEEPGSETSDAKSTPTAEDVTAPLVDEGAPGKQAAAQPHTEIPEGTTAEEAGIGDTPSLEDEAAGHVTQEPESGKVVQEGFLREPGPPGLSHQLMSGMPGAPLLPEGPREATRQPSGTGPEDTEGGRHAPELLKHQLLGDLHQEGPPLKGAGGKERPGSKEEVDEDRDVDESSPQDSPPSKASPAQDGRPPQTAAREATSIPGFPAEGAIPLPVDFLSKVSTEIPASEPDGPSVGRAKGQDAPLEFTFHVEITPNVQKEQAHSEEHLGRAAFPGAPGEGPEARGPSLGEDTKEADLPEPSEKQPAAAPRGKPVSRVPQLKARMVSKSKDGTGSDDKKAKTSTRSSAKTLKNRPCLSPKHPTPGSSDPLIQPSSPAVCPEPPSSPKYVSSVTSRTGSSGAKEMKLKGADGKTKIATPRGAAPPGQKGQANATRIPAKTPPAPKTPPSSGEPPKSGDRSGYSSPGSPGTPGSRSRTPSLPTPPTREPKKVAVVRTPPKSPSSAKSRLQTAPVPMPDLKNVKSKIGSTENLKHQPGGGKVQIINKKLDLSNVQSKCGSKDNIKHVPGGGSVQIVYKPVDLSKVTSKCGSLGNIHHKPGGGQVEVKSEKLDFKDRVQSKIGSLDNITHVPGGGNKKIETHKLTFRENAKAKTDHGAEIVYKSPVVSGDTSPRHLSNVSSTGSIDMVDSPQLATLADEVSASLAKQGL
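Tau 2 uM in ThS buffer dispensed; compound added; 60 uM ODS added (finals 1 uM tau, 30 uM ODS); 15 h 37 C; fluor ex450/em510.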
ERK AVP inh: blocks ERK signaling stimulated by vasopressin; Potency, µM (series often up to 57.5 µM), without a hit: top-dose activity, negative = inhibition, most hits filed as inhibitors; HEK293-V1b, vasopressin-stimulated pERK AlphaScreen; actives 0.99% (n = 72,000); AID 995; further: on the % scale 0 is the no-effect control and ±100 the full control effect; nearly all actives have a fitted effect of over 55% in size
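HEK293 cells stably expressing V1b receptor, seeded overnight in 1% FBS, were treated with compounds for 30 min at 37C, then stimulated 5 min with 25 nM vasopressin; phospho-ERK read by AlphaScreen SureFire after lysis.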
Active calls of the source: *; ! = not active in a repeat; [ ] = remark or other dose. Unless noted, the call rests on the fitted dose curve; in most records, active means well fitted curve in the direction sought with a large enough effect; inconclusive means small, poorly fitted or top-dose-only effect, or another doubt; inactive means no such curve, though single readings can be large; an effect the other way counts as inactive or inconclusive. Potency means the concentration at half of the fitted maximal effect.

Screening CN1CCN(c2ncnc3ccc(-c4ccccc4C#N)cc23)CC1 returned CRE-bla Fsk 10µM*, HEK293 cAMP ctrl 19%, TSHR agonist 24%, Tau fil binding 9% and ERK AVP inh -16%.
COCCn1c(=O)[nH]c2cc(C(=O)NCC3CCCO3)ccc2c1=O (stereo not given) was read as CRE-bla Fsk -4%, HEK293 cAMP ctrl 10%, TSHR agonist 8%, Tau fil binding 7% and ERK AVP inh 15%.
Screening Cc1nc2cncnc2n(Cc2ccccc2Cl)c1=O returned CRE-bla Fsk 4%, HEK293 cAMP ctrl 41%[0.457 µM], TSHR agonist 38%, Tau fil binding 16µM* and ERK AVP inh -12%.
For CC(=O)Nc1ccc(S(=O)(=O)Nc2nc3ccccc3nc2N2CCCC2)cc1 the results were CRE-bla Fsk 13µM*, HEK293 cAMP ctrl 12%, TSHR agonist -7%, Tau fil binding -2% and ERK AVP inh -9%.
For CCOC(=O)c1sc(NC(=O)c2ccc(CC)s2)nc1C the results were CRE-bla Fsk -2%, HEK293 cAMP ctrl -3%, TSHR agonist 3%, Tau fil binding 0% and ERK AVP inh 11%.
Screening Cc1c(C#N)c2ccccc2n1CC(=O)N1CCc2ccccc2C1 returned CRE-bla Fsk -18%, HEK293 cAMP ctrl inconclusive, TSHR agonist inconclusive, Tau fil binding 3% and ERK AVP inh -6%.
For CNc1ncnc2ccc(-c3ccccc3OC)cc12 the results were CRE-bla Fsk inconclusive, HEK293 cAMP ctrl 16%, TSHR agonist 7%, Tau fil binding -15% and ERK AVP inh 32%.
Cc1cccc2cc(CN(CC3CCCO3)S(=O)(=O)c3ccccc3)c3nnnn3c12 (stereo not given) was read as CRE-bla Fsk 5%, HEK293 cAMP ctrl 27%, TSHR agonist 9%, Tau fil binding 7% and ERK AVP inh 13%.
CS(=O)(=O)N1CCN(C(=O)c2csc3ccccc23)CC1 was read as CRE-bla Fsk 10µM*, HEK293 cAMP ctrl 3%, TSHR agonist -5%, Tau fil binding 84% and ERK AVP inh 7%.
Screening CCCOc1ccccc1Cn1c(=O)oc2ccc(C)cc21 returned CRE-bla Fsk 1%, HEK293 cAMP ctrl 13µM*, TSHR agonist inconclusive, Tau fil binding 8% and ERK AVP inh 73%.
For CN(C)c1ccc(C(=C2C=CC(=[N+](C)C)C=C2)c2ccccc2)cc1 the results were CRE-bla Fsk inconclusive, HEK293 cAMP ctrl 6%[11.4 µM], TSHR agonist 5%[11.4 µM], Tau fil binding 0.2µM*! and ERK AVP inh 13µM*.
Screening COc1cccc(-c2ccc3ncnc(Nc4ccccc4)c3c2)c1 returned CRE-bla Fsk inconclusive, HEK293 cAMP ctrl 20µM*, TSHR agonist inconclusive, Tau fil binding 74% and ERK AVP inh inconclusive.
Screening COc1ccc(C2c3sc(=O)[nH]c3SC3C4CCC(C4)C23)cc1 (stereo not given) returned CRE-bla Fsk inconclusive, HEK293 cAMP ctrl 19%, TSHR agonist 7%[11.4 µM], Tau fil binding 1% and ERK AVP inh -14%.
For Cc1cc(NC(=O)CSc2nc(-c3ccco3)cc(C(F)(F)F)n2)no1 the results were CRE-bla Fsk 4µM*, HEK293 cAMP ctrl 14%, TSHR agonist 15%, Tau fil binding 130% and ERK AVP inh 6%.
Screening CC(C)C[C@@H](CC(=O)N[C@H](CC(=O)N[C@@H]1CCCC[C@H]1C(=O)N[C@H](CC(=O)N[C@@H](CCC(=O)O)CC(=O)O)Cc1c[nH]c2ccccc12)C(C)C)NC(=O)[C@@H]1CCCC[C@H]1N returned CRE-bla Fsk inconclusive, HEK293 cAMP ctrl -2%, TSHR agonist 1% and Tau fil binding 2%.
`CCC(=O)N1CCN(c2ccccc2NC(=O)c2cccc(C)c2)CC1` gave CRE-bla Fsk 6%, HEK293 cAMP ctrl inconclusive, TSHR agonist inconclusive, Tau fil binding -3% and ERK AVP inh -11%.
Screening Cn1c(-c2ccc(Br)o2)nc2cc(Br)ccc21 returned CRE-bla Fsk inconclusive, HEK293 cAMP ctrl 16µM*, TSHR agonist inconclusive, Tau fil binding 37% and ERK AVP inh inconclusive.
